Measured values as given in PubChem BioAssay (NCATS).
Results filed as inconclusive are left out. Where a call stands in place of a potency, no number is given. The source made the active and inactive calls. Calls come from the whole dose curve; as a rule, active = well fitted curve in the direction sought with a large enough effect; inconclusive = small, poorly fitted or top-dose-only effect, or another doubt; inactive = no such curve, though single readings can be large; an effect the other way counts as inactive or inconclusive.

experiment: qHTS of pediatric cancer cell lines to identify multiple opportunities for drug repurposing: Primary screen for SK-N-MC cells (AID 1347093); settings: SK-N-MC viability, CellTiter-Glo luminescence, 48 h; series mostly up to 46 µM
Procedure, shortened: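 Metabolically active cells were quantified by ATP-dependent luminescence (CellTiter-Glo, 15 min at room temperature) following 48 h treatment. Cells had been plated at 500-1,000 per well and settled for 5 h beforehand.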
Potency is the fitted concentration of half-maximal effect.

| SMILES | Potency |
| --- | --- |
| c1coc(CNc2ncnc3nc[nH]c23)c1 | inactive |
| CCOc1cc2c(c(F)c1OCC)C(=N)N(CC(=O)c1cc(N3CCOCC3)c(OC)c(C(C)(C)C)c1)C2 | 0.833 µM (active) |
| CCNC(=O)c1cc2c(-c3cc(OCCN4CCCC4)c(Cl)cc3Cl)nc(N)nc2s1 | 2.64 µM (active) |
| Cc1ccc2nc(NCCN)c3ncc(C)n3c2c1 | 1.66 µM (active) |
| CC(C)(O)[C@H]1CC[C@@](C)([C@H]2[C@@H](O)C[C@@]3(C)[C@@H]4C[C@H](O[C@@H]5O[C@H](CO)[C@@H](O)[C@H](O)[C@@H]5O)[C@H]5C(C)(C)[C@@H](O[C@@H]6OC[C@@H](O)[C@H](O)[C@@H]6O)CC[C@@]56C[C@@]46CC[C@]23C)O1 | inactive |
| CC(C(C)N1CC(=O)NC(=O)C1)N1CC(=O)NC(=O)C1 (configuration not stated) | 0.743 µM (active) |
| CC(=O)OC[C@@H]1O[C@@H](n2ccc(=O)[nH]c2=O)[C@H](OC(C)=O)[C@H]1OC(C)=O | inactive |
| CC(=CC(=O)Nc1ccccc1C(=O)O)c1ccc2ccccc2c1 | 8.33 µM (active) |
| Cc1cnc(NC(=O)Nc2cc(Br)c(C)cc2OC[C@@H]2CNCCO2)cn1 | 0.166 µM (active) |
| Cn1cnc2c(F)c(Nc3ccc(Br)cc3F)c(C(=O)NOCCO)cc21 | inactive |
| O=S(=O)(O)CCSSCCS(=O)(=O)O | 10.5 µM (active) |
| C[C@@]12C[C@@]3(O)O[C@@H](O1)[C@]1(COC(=O)c4ccccc4)[C@@H]3C[C@@]12O[C@@H]1O[C@H](CO)[C@@H](O)[C@H](O)[C@@H]1O | inactive |
| C[C@]12C=CC(=O)N[C@@H]1CC[C@H]1[C@H]3CC[C@@H](C(=O)Nc4cc(C(F)(F)F)ccc4C(F)(F)F)[C@@]3(C)CC[C@@H]12 | inactive |
| CC(=O)O[C@@]12CO[C@H]1C[C@H](O)[C@@]1(C)C(=O)[C@H](O)C3=C(C)[C@@H](OC(=O)C(O)[C@@H](NC(=O)OC(C)(C)C)c4ccccc4)C[C@@](O)([C@@H](OC(=O)c4ccccc4)[C@@H]21)C3(C)C (some centres not stated) | 0.001 µM (active) |

experiment: qHTS of pediatric cancer cell lines to identify multiple opportunities for drug repurposing: Primary screen for BT-37 cells (AID 1347094); settings: BT-37 viability, CellTiter-Glo luminescence, 48 h; series mostly up to 57.3 µM
Procedure, shortened: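 Luminescence from CellTiter-Glo served as readout of metabolically active cells after 48 h compound exposure. Titrations: MIPE 11-point, from 0.78 nM; NPC 8-point, from 0.59 nM (final). Concentration-response curves came straight from the primary screen.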

| SMILES | Potency |
| --- | --- |
| O=C(Nc1nnc(-c2ccco2)o1)c1cc(-c2ccccc2)nc2ccccc12 | 27.3 µM (active) |
| OCC(O)C(O)C(O)CO (configuration not stated) | inactive |
| C[C@H]1[C@@H](OC(=O)CCC(=O)O)O[C@@H]2O[C@@]3(C)CC[C@@H]4[C@H](C)CC[C@@H]1[C@@]24OO3 | 3.85 µM (active) |
| Cc1cnc(Nc2ccc(CN3CCOCC3)cc2)nc1Nc1cccc(S(=O)(=O)NC(C)(C)C)c1 | 17.2 µM (active) |
| OC[C@@H](O)[C@@H](O)[C@H](O)[C@@H](O)CO | inactive |
| CC(C)c1cc(C(C)C)c(CC(=O)NS(=O)(=O)Oc2c(C(C)C)cccc2C(C)C)c(C(C)C)c1 | 24.3 µM (active) |
| C=C(C)[C@@H]1CC[C@]2(C(=O)O)CC[C@]3(C)[C@H](CC[C@@H]4[C@@]5(C)CC[C@H](O)C(C)(C)[C@@H]5CC[C@]43C)[C@@H]12 | inactive |
| CC(C)C[C@H](NC(=O)[C@@H](NC(=O)c1cccc(-c2ccccc2)n1)[C@@H](C)O)B(O)O | 0.0968 µM (active) |
| C[N+](C)([O-])CCNc1ccc(NCC[N+](C)(C)[O-])c2c1C(=O)c1c(O)ccc(O)c1C2=O | inactive |
| CCN(C(=O)c1c(O)c2c(Cl)cccc2n(C)c1=O)c1ccccc1 | 21.7 µM (active) |
| CC(C)(O)CC[C@@H](O)[C@](C)(O)[C@H]1CC[C@@]2(O)C3=CC(=O)[C@@H]4C[C@@H](O)[C@@H](O)C[C@]4(C)[C@@H]3CC[C@]12C | inactive |
| CCS(=O)(=O)Nc1ccc2[nH]c(O)c(C(=Nc3ccc(CN4CCCCC4)cc3)c3ccccc3)c2c1 | 27.3 µM (active) |
| c1coc(CNc2ncnc3nc[nH]c23)c1 | inactive |
| CCCCOc1ccc(C(=O)Nc2ccc(F)cc2F)cc1 | inactive |
| CCOc1cc2c(c(F)c1OCC)C(=N)N(CC(=O)c1cc(N3CCOCC3)c(OC)c(C(C)(C)C)c1)C2 | 27.3 µM (active) |
| CC[C@H]1OC(=O)[C@H](C)[C@@H](O[C@H]2C[C@@](C)(OC)[C@@H](O)[C@H](C)O2)[C@H](C)[C@@H](O[C@@H]2O[C@@H](C)C[C@H](N(C)C)[C@@H]2O)[C@](C)(O)C[C@@H](C)C(=O)[C@H](C)[C@@H](O)[C@]1(C)O | inactive |
| Cc1ccc2nc(NCCN)c3ncc(C)n3c2c1 | 24.3 µM (active) |
| CC(=O)O[C@H]1C[C@@H]2CC[C@H]3[C@H]4C[C@H]([N+]5(C)CCCCC5)[C@@H](OC(C)=O)[C@@]4(C)CC[C@@H]3[C@@]2(C)C[C@H]1N1CCCCC1 | inactive |
| CC(C)(O)[C@H]1CC[C@@](C)([C@H]2[C@@H](O)C[C@@]3(C)[C@@H]4C[C@H](O[C@@H]5O[C@H](CO)[C@@H](O)[C@H](O)[C@@H]5O)[C@H]5C(C)(C)[C@@H](O[C@@H]6OC[C@@H](O)[C@H](O)[C@@H]6O)CC[C@@]56C[C@@]46CC[C@]23C)O1 | inactive |
| O=C(Nc1ccc(Oc2ccnc3[nH]ccc23)c(F)c1)c1cccn(-c2ccc(F)cc2)c1=O | inactive |
| CC(=O)OC[C@@H]1O[C@@H](n2ccc(=O)[nH]c2=O)[C@H](OC(C)=O)[C@H]1OC(C)=O | inactive |
| Cn1cnc2c(F)c(Nc3ccc(Br)cc3F)c(C(=O)NOCCO)cc21 | inactive |
| C[C@H](NC(=O)[C@@H](O)c1cc(F)cc(F)c1)C(=O)N[C@@H]1C(=O)N(C)c2ccccc2-c2ccccc21 | inactive |
| O=S(=O)(O)CCSSCCS(=O)(=O)O | inactive |
| C[C@@]12C[C@@]3(O)O[C@@H](O1)[C@]1(COC(=O)c4ccccc4)[C@@H]3C[C@@]12O[C@@H]1O[C@H](CO)[C@@H](O)[C@H](O)[C@@H]1O | inactive |
| CC(=O)C1=C(O)C=C2Oc3c(C(C)=O)c(O)c(C)c(O)c3C2(C)C1=O (configuration not stated) | 1.37 µM (active) |
| Nc1ncn([C@@H]2O[C@H](CO)[C@@H](O)[C@@H]2O)c(=O)n1 | 10.9 µM (active) |
| C[C@]12C=CC(=O)N[C@@H]1CC[C@H]1[C@H]3CC[C@@H](C(=O)Nc4cc(C(F)(F)F)ccc4C(F)(F)F)[C@@]3(C)CC[C@@H]12 | inactive |
